Results reported in the supplement of paper PMC6555819.

Experiments:
Experiment in all cases: PBM binding z-score (relative to random genomic background probes); higher = stronger binding; sequences stand for … in GC…GCGATTGACAGCGTAGAATGAAGG
[1] = system: FXR:RXRa (NR concentration 270 nM, RXRa partner concentration 90 nM)
Method in brief: (§1)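 Binding buffer was PBS pH 7.4 with 2% milk, 0.02% Triton X-100, 1 mM DTT, 0.2 mg/mL BSA and 0.4 mg/ml salmon testes DNA. In it, ligand-free nuclear receptor dimers were incubated 1 h on custom Agilent 4×180K protein-binding microarrays carrying double-stranded probes. Antibodies against each partner (one per run) detected binding, and z-scores were calculated against random background probes after regression normalization of scanned fluorescence.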

[2] = system: LXRa:RXRa (NR concentration 270 nM, RXRa partner concentration 90 nM)
Method in brief: as §1

[3] = system: LXRa homodimer (NR concentration 270 nM)
Method in brief: as §1

[4] = system: LXRb:RXRa (NR concentration 270 nM, RXRa partner concentration 90 nM)
Method in brief: as §1

[5] = system: LXRb homodimer (NR concentration 270 nM)
Method in brief: as §1

[6] = system: PPARa:RXRa (NR concentration 270 nM, RXRa partner concentration 90 nM)
Method in brief: as §1

[7] = system: PPARg:RXRa (NR concentration 180 nM, RXRa partner concentration 90 nM)
Method in brief: as §1

[8] = system: PPARg:RXRa 270nM:90nM, anti-RXR (NR concentration 270 nM, RXRa partner concentration 90 nM)
Method in brief: as §1

[9] = system: PPARg:RXRa 30nM:10nM, anti-RXR (NR concentration 30 nM, RXRa partner concentration 10 nM)
Method in brief: as §1

[10] = system: PPARg:RXRa 90nM:30nM, anti-RXR (NR concentration 90 nM, RXRa partner concentration 30 nM)
Method in brief: as §1

Row | Sequence | PBM binding z-score [1] | PBM binding z-score [2] | PBM binding z-score [3] | PBM binding z-score [4] | PBM binding z-score [5] | PBM binding z-score [6] | PBM binding z-score [7] | PBM binding z-score [8] | PBM binding z-score [9] | PBM binding z-score [10]
1 | CAAATTAGGTCACCGGAAGGTCAAAGTCCGCATG | 6.61 | 6.31 | 5.39 | 5.47 | 1.82 | 6.44 | 9.14 | 7.56 | 5.87 | 7.39
2 | ATCTCTACGTAACAAGTTCAGTGAAAGAGAGGAC | 0.253 | 0.5 | 0.496 | 0.811 | 1.27 | 0.449 | 0.368 | 0.316 | 0.334 | 0.321
3 | ATCGAAAGGTCGCCGAGGTGAGTATACACCGTTT | 5.1 | 3.88 | 0.0507 | 3.11 | 0.601 | 5.12 | 3.84 | 4.39 | 1.55 | 2.85
4 | ATATGTAGGTTAGCTGGGGTCATTCGGACTAGGC | 4.85 | 5.8 | 3.75 | 4.73 | 1.58 | 5.11 | 5.79 | 5.43 | 3 | 4.4
5 | TCTGCTAGGTCAGTTGGTCAGATAACGAGCTGCC | 1.05 | 0.831 | -0.457 | 0.683 | 0.181 | 1.36 | 0.922 | 1.72 | 1.53 | 1.68
6 | ATCTCTAGGTAAGACTCAGTTCAGTGCAGAACGC | 0.385 | 0.334 | 0.807 | 0.371 | 0.594 | 0.349 | 0.209 | 0.0288 | 0.281 | 0.195
7 | CGAACTAGGTCAAAGACAGTGAATCTCCGCACGC | 3.64 | 2.39 | 0.268 | 1.66 | 0.166 | 4.8 | 7.47 | 6.52 | 4.4 | 6.21
8 | TCGAGTAGGTTAGTCGGGGCATCCAGCCAACATA | 0.256 | 0.187 | -0.411 | 0.296 | -1.13 | 0.822 | -0.0152 | 0.685 | 0.993 | 0.766
9 | TCGAGCAGGTTAGGGGCATTCAGAATGGCGTCGA | 0.0413 | 0.102 | -0.285 | 0.523 | -0.591 | 0.89 | -0.117 | 0.183 | 0.0683 | 0.228
10 | TTACCAAGGTGATGGTCGTTGATCCCTCTGTAGA | 0.274 | 0.0639 | -0.222 | 0.219 | -0.598 | 0.442 | -0.08 | 0.334 | 0.217 | 0.0112
11 | GAGACAGGGTCAAGGCCAGAGTACGCGTATTGAT | 6.57 | 3.62 | -0.408 | 3.43 | -0.789 | 5.24 | 4.71 | 4.73 | 1.4 | 3.22
12 | CCGACTTGGGCAAGGTTACCATAACGCACAGCCA | 0.05 | 0.652 | -0.339 | 0.538 | -0.76 | 0.821 | 0.77 | 0.417 | -0.317 | 0.00151
13 | AGTCAAAGTTCATCTAGGTAACGGAAGATATGCT | 6.87 | 6.02 | 4.37 | 3.7 | 1.73 | 4.86 | 6.85 | 6.48 | 3.55 | 5.62
14 | ATATGTAGGTTAACGGGTCATTCAGTTTGCGCAT | 2.83 | 3.03 | 1.03 | 3.05 | 0.599 | 5.14 | 7.84 | 6.45 | 4.4 | 6.25
15 | TGACCAAGGTGAAGGTCGTTGATCCCTCTGTAGA | 2.13 | 1.77 | -0.327 | 1.57 | -1.14 | 2.49 | 2.18 | 3.17 | 0.953 | 2.49
16 | CGTCCAGGGTCAGCAGGTCAGTGAAAGCGACGTG | 5.44 | 3.06 | -0.214 | 3.1 | -0.458 | 5.11 | 4.16 | 4.41 | 0.684 | 2.92
17 | ATCTCTAGGTAACATGTTCAGTGAAAGAGAGGAC | 0.248 | 0.254 | -0.139 | 0.402 | 0.902 | 0.519 | 1.15 | 1.25 | 0.432 | 1.07
18 | ATATGTAGGTTAGCTGCGGTCATTCAGACTAGGC | 1.46 | 5.96 | 4.17 | 2.56 | 0.134 | 2.82 | 3.47 | 3.02 | 0.942 | 2.27
19 | AGTCAACGTTCAGGACGAGGTAACGTAAAGCACG | -0.0969 | -0.468 | -0.628 | -0.496 | -0.581 | -0.416 | 0.73 | -0.278 | -0.327 | -0.0729
